PubChem BioAssay (NCATS)
Inconclusive results are not listed. Activity calls are given as the source filed them. Unless noted, calls follow the shape of the full dose curve.

How the values were obtained:
[1] = Primary qHTS for Huh7 cytotoxicity: counterscreen for inhibitors of MERS-S pseudotyped particle cell entry (AID 1479147); conditions: outcome: dose series up to 57.1 µM unless noted
[2] = Primary qHTS for inhibitors of MERS-S pseudo-typed particle cell entry (AID 1479149); conditions: outcome: dose series up to 57.1 µM unless noted; also: nearly all actives have a fitted effect of over 60% in size; also: potency is read from the fitted curve at half-maximal effect
[3] = Primary qHTS for Vero E6 cytotoxicity: counterscreen for inhibitors of SARS-S pseudo-typed particle cell entry (AID 1479150); conditions: outcome: dose series up to 57.1 µM unless noted
[4] = molecular target: Cytochrome P450 2D6 (Homo sapiens) (UniProt P10635); test: Cytochrome P450 family 2 subfamily D member 6 (CYP2D6) small molecule antagonists: luciferase biochemical (cell-free) qHTS assay (AID 1645840; active = well fitted curve in the direction sought with a large enough effect in the repeat runs; an effect the other way counts as inactive or inconclusive; also: nearly all actives have a fitted effect of over 55% in size; also: potency is read from the fitted curve at half-maximal effect)
Method in brief: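 P450-Glo CYP2D6 system: proluciferin substrate converted by enzyme to luciferin, read by luminescence proportional to activity. Enzyme-substrate mix with compound 10 min at room temperature, then NADPH regeneration 1 h before detection reagent.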

[5] = Cytotoxicity counterscreen for inhibitors of SARS-CoV-2 cell entry (AID 1645845); conditions: outcome: dose series up to 57.1 µM unless noted; also: nearly all actives have a fitted effect of over 50% in size
Method in brief: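 ATP-content luminescence (ATPLite 1step, 15 min RT) read after 48 h compound exposure of Expi293F cells stably expressing human ACE2; normalized to cells-only wells and media-only wells.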

[6] = molecular target: Glutathione peroxidase 1 (Homo sapiens) (UniProt P07203); test: Primary qHTS Assay for Inhibitors of Recombinant Selenoprotein Glutathione Peroxidase 1 (GPX1) (AID 1845191; active = well fitted curve in the direction sought with a large enough effect; an effect the other way counts as inactive or inconclusive; also: nearly all actives have a fitted effect of over 65% in size)
Method in brief: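 NADPH consumption tracked by fluorescence at 340/450 nm between t=0 and t=15 min, room temperature. Final mix: 10 nM GPX1, 100 nM glutathione reductase, 1 mM GSH, 0.5 mM NADPH, 0.5 mM cumene hydroperoxide, 0.01% BSA; 30 min compound–enzyme preincubation.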

[7] = Confirmatory qHTS to identify inhibitors of SARS-CoV-2 cell entry (AID 1645844); also: potency is read from the fitted curve at half-maximal effect; nearly all actives have a fitted effect of over 45% in size
Method in brief: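 Luminescence entry read-out after 48 h: spike-pseudotyped MLV particles (Wuhan-Hu-1, 19-aa C-terminal truncation) added to compound-pretreated (1 h) HEK293-ACE2 cells; Data were normalised to bald PP and spike PP wells.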

[8] = VSVG counterscreen qHTS to identify inhibitors of SARS-CoV-2 cell entry (AID 1645847); also: potency is read from the fitted curve at half-maximal effect; nearly all actives have a fitted effect of over 65% in size
Method in brief: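 Expi293F/hACE2 cells, overnight plating; cpd 1 h, 37C/5% CO2; + VSV-G PP (MLV pseudotyping), 48 h; supernatant removed, Bright-Glo luciferase read. Norm: VSV-G PP and bald PP wells.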

[9] = Primary qHTS to identify inhibitors of SARS-CoV-2 cell entry (AID 1645846); conditions: SARS-CoV-2 pseudovirus cell entry assay, luminescence; activity change, negative = inhibition: at 57.1 µM (top of the series) unless noted; also: nearly all actives have a fitted effect of over 45% in size
Method in brief: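 HEK293-ACE2 (Expi293F, stable hACE2), 1500 cells/well, o/n 37C; cpd 23 nL pin, 1 h; MLV-PP w/ SARS-CoV-2-S (Wuhan-Hu-1, Δ19 C-term); 48 h 37C; Bright-Glo luminescence; normalized vs S-PP and bald PP.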

Chain of Glutathione peroxidase 1 (Homo sapiens) (P07203 whole entry, looked up): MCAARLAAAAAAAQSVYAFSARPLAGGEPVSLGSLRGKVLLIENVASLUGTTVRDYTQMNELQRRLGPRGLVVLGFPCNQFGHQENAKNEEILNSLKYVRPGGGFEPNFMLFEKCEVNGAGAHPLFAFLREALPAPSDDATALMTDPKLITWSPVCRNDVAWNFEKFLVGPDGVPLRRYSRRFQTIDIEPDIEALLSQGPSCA
Chain of Cytochrome P450 2D6 (Homo sapiens) (P10635 whole entry, looked up): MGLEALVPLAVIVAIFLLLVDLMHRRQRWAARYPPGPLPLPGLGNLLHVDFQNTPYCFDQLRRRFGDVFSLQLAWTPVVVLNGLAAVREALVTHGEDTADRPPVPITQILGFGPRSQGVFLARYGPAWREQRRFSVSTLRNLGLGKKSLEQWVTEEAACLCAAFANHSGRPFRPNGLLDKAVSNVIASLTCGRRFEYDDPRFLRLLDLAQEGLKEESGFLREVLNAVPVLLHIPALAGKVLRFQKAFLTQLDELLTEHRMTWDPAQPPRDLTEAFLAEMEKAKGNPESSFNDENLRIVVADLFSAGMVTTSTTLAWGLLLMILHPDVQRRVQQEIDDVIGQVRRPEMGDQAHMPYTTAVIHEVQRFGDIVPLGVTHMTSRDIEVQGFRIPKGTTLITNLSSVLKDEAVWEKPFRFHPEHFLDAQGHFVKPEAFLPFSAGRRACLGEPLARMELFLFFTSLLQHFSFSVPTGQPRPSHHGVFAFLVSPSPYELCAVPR

NCCS[As](SCCN)c1ccc(Nc2nc(N)nc(N)n2)cc1
inactive: Potency [1] | Potency [2] | Potency [3] | Potency [4] | Potency [5] | Potency [6]

C[C@@]12CCCCC[C@@H](Cc3ccc(O)cc31)[C@H]2N
inactive: Potency [1] | Potency [2] | Potency [3] | Potency [6]
active: Potency [4] 16.9 µM

C#C[C@]1(OC(C)=O)CC[C@H]2[C@@H]3CCC4=CC(=O)CC[C@@H]4[C@H]3CC[C@@]21C
inactive: Potency [1] | Potency [2] | Potency [3] | Potency [5]

N[C@H](Cc1cnc[nH]1)C(=O)O
inactive: Potency [1] | Potency [2] | Potency [3] | Potency [5]

C=CC1(C)CC(=O)C2(O)C(C)(O1)C(OC(C)=O)C(OC(=O)CCN(C)C)C1C(C)(C)CCC(O)C12C (stereo unspecified)
inactive: Potency [1] | Potency [2] | Potency [3] | Potency [5]

O=C(O)C[C@@H]1CC[C@H](NC(=O)Cc2cccs2)B(O)O1
inactive: Potency [1] | Potency [2] | Potency [3] | Potency [5]

C[C@H]1[C@H](OC(=O)CCC(=O)O)O[C@@H]2O[C@@]3(C)CC[C@H]4[C@H](C)CC[C@@H]1[C@@]24OO3
inactive: Potency [1] | Potency [3]
active: Potency [2] 2.82 µM | Potency [7] 1.36 µM | Potency [8] 1.21 µM

CN1N=C2CCN(C(=O)[C@H](COCc3ccccc3)NC(=O)C(C)(C)N)C[C@]2(Cc2ccccc2)C1=O
inactive: Potency [1] | Potency [2] | Potency [3] | Potency [5]

COc1cc(N)cn[n+]1-c1ccccc1
inactive: Potency [1] | Potency [2] | Potency [3] | Potency [5]

Cc1c(N)nc(C(CC(N)=O)NCC(N)C(N)=O)nc1C(=O)NC(C(=O)NC(C)C(O)C(C)C(=O)NC(C(=O)NCCc1nc(-c2nc(C(=O)NCCCN[C@@H](C)c3ccccc3)cs2)cs1)C(C)O)C(O[C@@H]1O[C@@H](CO)[C@@H](O)[C@H](O)[C@@H]1O[C@H]1O[C@H](CO)[C@@H](O)[C@H](OC(N)=O)[C@@H]1O)c1cnc[nH]1 (stereo partly specified)
-97.1%: activity change, negative = inhibition [9]
active: Potency [7] 0.0215 µM | Potency [8] 0.0271 µM
inactive: Potency [1] | Potency [2] | Potency [3]

CC(C)(C)NC(=O)N[C@H](C(=O)N1C[C@H]2[C@@H]([C@H]1C(=O)NC(CC1CCC1)C(=O)C(N)=O)C2(C)C)C(C)(C)C (stereo partly specified)
inactive: Potency [1] | Potency [2] | Potency [3] | Potency [5]

CC1CC(OC(=O)C(O)c2ccccc2)CC(C)(C)C1 (stereo unspecified)
inactive: Potency [1] | Potency [2] | Potency [3] | Potency [5]

CC1(C)SC2C(NC(=O)Cc3ccccc3)C(=O)N2C1C(=O)O (stereo unspecified)
inactive: Potency [1] | Potency [2] | Potency [3] | Potency [5]

COC(=O)[C@H]1[C@H]2C[C@@H]3c4[nH]c5cc(OC)ccc5c4CCN3C[C@H]2C[C@@H](OC(=O)/C=C/c2cc(OC)c(OC)c(OC)c2)[C@@H]1OC
inactive: Potency [1] | Potency [2] | Potency [3] | Potency [5]

COc1nc2ccc(Br)cc2cc1[C@@H](c1ccccc1)[C@@](O)(CCN(C)C)c1cccc2ccccc12
inactive: Potency [1] | Potency [2] | Potency [3] | Potency [5]

CCC(=O)O[C@@H](OP(=O)(CCCCc1ccccc1)CC(=O)N1C[C@H](C2CCCCC2)C[C@H]1C(=O)O)C(C)C (stereo partly specified)
inactive: outcome [1] inactive [at 11.4 µM] | outcome [2] inactive [at 11.4 µM] | outcome [3] inactive [at 11.4 µM] | outcome [5] inactive [at 11.3 µM]

C=Cc1c(C)c2cc3nc(c(CC(=O)N[C@@H](CC(=O)O)C(=O)O)c4nc(cc5[nH]c(cc1[nH]2)c(C)c5CC)C(C)=C4C(=O)O)[C@@H](CCC(=O)O)[C@@H]3C
inactive: Potency [1] | Potency [2] | Potency [3] | Potency [5]

COc1ccc(-c2c(Cl)ncn2-c2ccc(S(N)(=O)=O)cc2)cc1F
inactive: Potency [1] | Potency [2] | Potency [3] | Potency [5]

C[C@H](Cc1cc2c(c(C(N)=O)c1)N(CCCO)CC2)NCCOc1ccccc1OCC(F)(F)F
inactive: Potency [1] | Potency [2] | Potency [3] | Potency [5]

CCC(C)C(C(=O)OCC[N+](C)(CC)CC)c1ccccc1 (stereo unspecified)
inactive: Potency [1] | Potency [2] | Potency [3] | Potency [5]
